Measured values reported in the antibiotic and cytotoxicity screens of Wong et al. (2023).
Among all 39,000 compounds or so, about 1,500 (3.8%) were called active. This is one part of a sample in which actives are shown more often than they occur.

Test system: HSkMC (human skeletal muscle cells)
Assay: cytotoxicity call (relative viability < 0.9)
Details: 10 µM

Row | SMILES | cytotoxicity call
1 | COC1CC(OC2C(C)OC(OC3C(C)=CCC4CC(CC5(C=CC(C)C(C6CCCCC6)O5)O4)OC(=O)C4C=C(C)C(O)C5OCC(=CC=CC3C)C45O)CC2OC)OC(C)C1O (configuration not stated) | inactive
2 | C[C@@H]1CCCCO[C@@H](CN(C)Cc2ccc(C(F)(F)F)cc2)[C@H](C)CN([C@H](C)CO)C(=O)c2cc(NC(=O)Nc3ccc4c(c3)OCO4)ccc2O1 | active
3 | COc1ccc(OCC(=O)NCC(=O)O)cc1 | inactive
4 | C[C@H](CO)N1C[C@H](C)[C@@H](CN(C)C(=O)Nc2cccc3ccccc23)Oc2ccc(NC(=O)Cc3cn(C)c4ccccc34)cc2C1=O | inactive
5 | O=C(C[C@@H]1C[C@@H]2c3cc(NC(=O)Nc4ccc(C(F)(F)F)cc4)ccc3O[C@@H]2[C@@H](CO)O1)NCCc1ccccc1 | inactive
6 | COc1ccccc1C#Cc1ccc2c(c1)O[C@H](CN(C)Cc1ccncc1)[C@@H](C)CN([C@H](C)CO)S2(=O)=O | inactive
7 | COc1nc(=NC(=O)NS(=O)(=O)Nc2cccc3cccnc23)nc(OC)[nH]1 | active
8 | CNC(=O)CN1C(=O)[C@@H]2[C@@H](C1=O)[C@@H]1C=C[C@@H]2C1 | inactive
9 | C[C@@H]1CCCCO[C@@H](CN(C)C(=O)Nc2cccc3ccccc23)[C@H](C)CN([C@@H](C)CO)C(=O)c2cc(NC(=O)NC3CCCCC3)ccc2O1 | inactive
10 | COC[C@H]1CNN1C(=O)Nc1c(C)noc1C | inactive
11 | C[C@@H]1CCCCO[C@@H](CN(C)CC2CC2)[C@@H](C)CN([C@H](C)CO)C(=O)c2cc(NC(=O)Nc3cccc4ccccc34)ccc2O1 | inactive
12 | C[C@H]1CN([C@@H](C)CO)C(=O)Cc2cc(NS(=O)(=O)c3ccccc3)ccc2O[C@@H]1CN(C)Cc1ccc(Oc2ccccc2)cc1 | active
13 | Cc1noc(C)c1NC(=O)N(C)C[C@@H]1OCCCC[C@H](C)Oc2ccc(NS(=O)(=O)c3ccccc3)cc2C(=O)N([C@@H](C)CO)C[C@@H]1C | inactive
14 | C[C@@H]1CN([C@@H](C)CO)C(=O)CCCn2nncc2CO[C@H]1CN(C)C(=O)c1cc(-c2ccccc2)on1 | inactive
15 | COc1ccc(CN(C)C[C@H]2Oc3ccc(NC(=O)CCN4CCOCC4)cc3C(=O)N([C@H](C)CO)C[C@H]2C)cc1 | inactive
16 | C[C@H](CO)N1C[C@H](C)[C@H](CN(C)Cc2ccc(Oc3ccccc3)cc2)Oc2ccc(NS(=O)(=O)c3ccc(Cl)cc3)cc2C1=O | inactive
17 | C[C@H](CO)N1C[C@H](C)[C@H](CN(C)S(=O)(=O)c2cn(C)cn2)Oc2ccc(NC(=O)CCCCCC(=O)Nc3ccccc3N)cc2C1=O | inactive
18 | C=C1C2CCC3(C)C(c4ccoc4)OC(=O)CC13OC1CC(=O)C(C)(C)C(C(O)C(=O)OC)C12C (configuration not stated) | inactive
19 | CN(C)CCN1C[C@H]2OCCN(Cc3cnn(C)c3)[C@H]2C1 | inactive

Row | SMILES | cytotoxicity call
20 | CSCC[C@H](NC(=O)[C@@H](N)Cc1c[nH]c2ccccc12)C(=O)N[C@@H](CC(=O)O)C(=O)N[C@@H](Cc1ccccc1)C(N)=O | inactive
21 | C[C@H]1CN([C@@H](C)CO)C(=O)Cc2cc(NC(=O)Cn3cnnn3)ccc2O[C@H]1CN(C)Cc1ccncc1 | inactive
22 | C[C@H](CO)N1C[C@H](C)[C@@H](CN(C)Cc2ccc(F)cc2)Oc2cc(C#CC3CC3)ccc2S1(=O)=O | inactive
23 | C[C@H](CO)N1C[C@H](C)[C@@H](CN(C)Cc2ccccc2)Oc2c(NC(=O)Nc3ccc(C(F)(F)F)cc3)cccc2C1=O | inactive
24 | Cc1noc(C)c1S(=O)(=O)N(C)C[C@@H]1OCCCC[C@@H](C)Oc2ccc(NC(=O)Nc3ccccc3)cc2C(=O)N([C@H](C)CO)C[C@H]1C | inactive
25 | COC1=CC(=O)C(O)=CC1=CC=Cc1ccccc1 | active
26 | C[C@@H]1CN([C@H](C)CO)C(=O)c2cccc(NC(=O)c3ccncc3)c2O[C@H]1CN(C)S(=O)(=O)c1ccccc1 | inactive
27 | CN(Cc1ccccn1)C(=O)[C@@]12COC[C@@H]1CN(S(C)(=O)=O)C2 | inactive
28 | Cc1ccc(S(=O)(=O)Nc2ccc3c(c2)CC(=O)N([C@@H](C)CO)C[C@@H](C)[C@H](CN(C)C(=O)Nc2ccc(C(F)(F)F)cc2)O3)cc1 | inactive
29 | Cc1ccc(S(=O)(=O)Nc2ccc3c(c2)CC(=O)N([C@H](C)CO)C[C@H](C)[C@H](CN(C)C(=O)Nc2cccc4ccccc24)O3)cc1 | inactive
30 | CC(C)CC#Cc1ccc2c(c1)O[C@@H](CN(C)C(=O)c1cnccn1)[C@@H](C)CN([C@@H](C)CO)S2(=O)=O | inactive
31 | CC(C)NC(=O)N(C)C[C@H]1Oc2ccc(NC(=O)NC3CCCCC3)cc2C(=O)N([C@@H](C)CO)C[C@H]1C | inactive
32 | CCNC(=O)C[C@H]1C=C[C@@H](NC(=O)C2CC2)[C@H](CO)O1 | inactive
33 | Cc1ccsc1[C@@H](O)CN | inactive
34 | C[C@H]1CN([C@@H](C)CO)C(=O)c2cccc(NC(=O)Nc3cccc4ccccc34)c2O[C@H]1CN(C)Cc1ccc(Oc2ccccc2)cc1 | inactive
35 | Cc1ccc(S(=O)(=O)Nc2ccc3c(c2)C(=O)N([C@@H](C)CO)C[C@@H](C)[C@H](CN(C)Cc2ccc(Cl)c(Cl)c2)O3)cc1 | inactive
36 | C[C@H](CO)N1C[C@H](C)[C@H](CN(C)C(=O)Nc2ccc(C(F)(F)F)cc2)Oc2c(NC(=O)NC3CCCCC3)cccc2C1=O | inactive
37 | Cc1noc(C)c1NC(=O)Nc1ccc2c(c1)C(=O)N([C@@H](C)CO)C[C@H](C)[C@@H](CN(C)C(=O)Nc1ccc3c(c1)OCO3)OCCCC[C@H](C)O2 | inactive
38 | C[C@@H]1CCCCO[C@@H](CN(C)Cc2ccc(Cl)c(Cl)c2)[C@H](C)CN([C@H](C)CO)C(=O)c2cc(NS(=O)(=O)c3ccccc3)ccc2O1 | active

Row | SMILES | cytotoxicity call
39 | Cc1ccc(S(=O)(=O)Nc2ccc3c(c2)C(=O)N([C@H](C)CO)C[C@H](C)[C@@H](CN(C)S(=O)(=O)c2ccc(F)cc2)OCCCC[C@H](C)O3)cc1 | active
40 | Cc1noc(C)c1NC(=O)Nc1ccc2c(c1)C(=O)N([C@@H](C)CO)C[C@H](C)[C@H](CN(C)C(=O)Nc1ccccc1)OCCCC[C@H](C)O2 | inactive
41 | COc1cccc(-c2cnc3c(c2)C(=O)N([C@H](C)CO)C[C@H](C)[C@H](CN(C)S(=O)(=O)c2cccs2)O3)c1 | inactive
42 | C[C@H]1CN([C@@H](C)CO)C(=O)Cc2cc(NC(=O)Cc3cn(C)c4ccccc34)ccc2O[C@H]1CN(C)Cc1ccc(Cl)c(Cl)c1 | active
43 | O=C(CN1CCOCC1)NCC[C@H]1CC[C@H](NC(=O)c2ccccc2F)[C@@H](CO)O1 | inactive
44 | C[C@H](CO)N1C[C@H](C)[C@H](CN(C)S(=O)(=O)c2cccs2)Oc2ncc(C#CC(C)(C)O)cc2C1=O | inactive
45 | C[C@@H]1CN([C@@H](C)CO)C(=O)Cc2cc(NC(=O)Nc3ccc(C(F)(F)F)cc3)ccc2O[C@H]1CN(C)Cc1ccncc1 | inactive
46 | C[C@H](CO)N1C[C@H](C)[C@H](CN(C)C(=O)Nc2ccnc(N3CCOCC3)c2)OCc2cn(nn2)CCCC1=O | inactive
47 | C[C@@H]1CCCCO[C@@H](CN(C)Cc2ccc(C(F)(F)F)cc2)[C@H](C)CN([C@@H](C)CO)C(=O)c2cc(NS(=O)(=O)c3ccc(Cl)cc3)ccc2O1 | active
48 | C[C@@H]1CCCCO[C@H](CN(C)Cc2ccc(C(F)(F)F)cc2)[C@H](C)CN([C@H](C)CO)C(=O)c2cc(NC(=O)Nc3ccc4c(c3)OCO4)ccc2O1 | inactive
49 | C[C@H]1CCCCO[C@H](CN(C)CC2CC2)[C@@H](C)CN([C@@H](C)CO)C(=O)c2cc(NC(=O)Nc3ccc(C(F)(F)F)cc3)ccc2O1 | inactive
50 | COc1ccc(S(=O)(=O)Nc2cccc3c2O[C@H](CN(C)S(=O)(=O)c2cn(C)cn2)[C@@H](C)CN([C@@H](C)CO)C3=O)cc1 | inactive
51 | CN(C)C(=O)C[C@H]1CC[C@@H](NC(=O)C2CCOCC2)[C@H](CO)O1 | inactive
52 | C[C@@H]1CCCCO[C@H](CN(C)C(=O)Cc2ccccc2)[C@@H](C)CN([C@H](C)CO)C(=O)c2cc(NC(=O)Nc3ccc(C(F)(F)F)cc3)ccc2O1 | inactive
53 | COc1ccc(S(=O)(=O)N(C)C[C@@H]2OCCCC[C@H](C)Oc3ccc(NC(=O)Nc4ccc(C(F)(F)F)cc4)cc3C(=O)N([C@H](C)CO)C[C@@H]2C)cc1 | inactive
54 | C[C@@H]1CN([C@H](C)CO)C(=O)c2cc(NS(=O)(=O)c3ccc(Cl)cc3)ccc2O[C@@H](C)CCCCO[C@@H]1CN(C)Cc1ccc(C(F)(F)F)cc1 | inactive
55 | CCOC(=O)c1c(CN2CCN(c3ccccc3)CC2)n(-c2ccccc2)c2cc(Br)c(OC)cc12 | inactive
56 | C[C@H](CO)N1C[C@H](C)[C@H](CN(C)Cc2ccc(O)cc2)OCc2ccccc2-c2c(n(C)c3ccccc23)C1=O | inactive
57 | CC/N=c1\sc(C(=O)OC)cc(=O)n1CC | inactive
